Source: PubChem BioAssay
BJeLR viability: BJeLR cell viability loss; AID 1554; actives 0.17% (n = 300,000); inhibition, % (no concentration beside the values); BJeLR (HRASV12) viability, CellTiter-Glo ATP luminescence, 48 h; in the data active means inhibition above about 50%
Mtb hypoxia inh: inhibitors of hypoxia-regulated fluorescent reporter in Mycobacterium tuberculosis. M. tuberculosis hypoxia-regulated fluorescent reporter, fluorescence. fluorescence inhibition, % (test concentration not listed). actives 0.1% (n = 300,000); in the data active means fluorescence inhibition mostly above about 23%, no sharp cut-off; inactive means mostly below about 17%
CCHF vOTU inh: CCHFV vOTU protease inhibition; AID 651958; inhibition, % at 11.5 µM; actives 0.55% (n = 370,000); Pep-AMC fluorescence; in the data active means inhibition above about 30%; further: 0% = vehicle wells with enzyme and 100% = no enzyme wells
RecA intein inh: blocks M. tuberculosis RecA intein splicing. cell-free RecA intein splicing, fluorescence. inhibition, % (test concentration not listed). actives 0.75% (n = 290,000); in the data active means inhibition above about 30%;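 further: 0% = vehicle wells and 100% = reference inhibitor control wells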
Target sequence (P9WHJ3 whole entry, looked up): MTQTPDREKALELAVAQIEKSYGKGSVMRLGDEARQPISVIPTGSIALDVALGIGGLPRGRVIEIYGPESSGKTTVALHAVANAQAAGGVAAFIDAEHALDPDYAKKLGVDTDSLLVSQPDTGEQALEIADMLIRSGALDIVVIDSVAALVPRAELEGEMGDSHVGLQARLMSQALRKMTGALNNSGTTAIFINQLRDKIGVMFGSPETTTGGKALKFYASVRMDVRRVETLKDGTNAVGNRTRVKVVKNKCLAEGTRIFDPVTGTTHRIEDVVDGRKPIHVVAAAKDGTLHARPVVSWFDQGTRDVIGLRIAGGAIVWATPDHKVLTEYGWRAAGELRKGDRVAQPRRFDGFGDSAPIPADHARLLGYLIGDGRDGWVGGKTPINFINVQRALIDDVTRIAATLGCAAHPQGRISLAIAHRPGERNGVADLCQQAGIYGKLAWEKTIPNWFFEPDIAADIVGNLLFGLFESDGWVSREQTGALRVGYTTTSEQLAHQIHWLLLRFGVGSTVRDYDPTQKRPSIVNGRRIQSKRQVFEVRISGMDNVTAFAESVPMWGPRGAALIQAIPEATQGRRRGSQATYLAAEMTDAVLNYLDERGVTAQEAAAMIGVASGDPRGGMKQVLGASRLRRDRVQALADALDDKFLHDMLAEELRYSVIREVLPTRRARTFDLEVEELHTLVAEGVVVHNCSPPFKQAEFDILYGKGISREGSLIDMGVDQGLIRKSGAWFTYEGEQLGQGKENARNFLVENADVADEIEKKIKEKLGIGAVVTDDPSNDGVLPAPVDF
RN4220 kill: kills Staphylococcus aureus RN4220 | S. aureus RN4220 growth, OD600, 16 h | inhibition, % (test concentration not listed) | actives 0.33% (n = 330,000) | AID 1259311; in the data active means inhibition above about 85%;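 further: plate controls were untreated cells for no effect and reference antibiotic for full effect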
ugtP null kill: kills S. aureus RN4220 lacking UgtP | S. aureus RN4220 ugtP deletion, OD600 growth, 16 h | growth inhibition, % (concentration not given with the values) | actives 0.54% (n = 330,000); in the data active means growth inhibition above about 68%;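 further: plate controls were untreated wells for no effect and antibiotic for full effect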
Active calls of the source: *; . = not tested or not shown. Rows were chosen to be rich in hits. Some 1.6% of all compounds tested hit in one or more screens of this group.

SMILES | BJeLR viability | Mtb hypoxia inh | CCHF vOTU inh | RecA intein inh | RN4220 kill | ugtP null kill
CCN(C(=O)c1ccccc1F)c1nc(-c2ccc(OC)cc2)cs1 | 2 | 18 | -2 | . | -7 | 90*
CCN1C(=O)C2C(c3ccc(C)cc3)N3C(=O)N(c4ccc(C)cc4)C(=O)[C@@]3(Cc3ccccc3)C2C1=O (some centres not stated) | . | -3 | . | . | 7 | 1
COC(=O)C1=CC(C(=O)OC)C2C3=C(C(=O)C24CCCCC4)C(C)n2c(=O)n(C)c(=O)n2C3C1 (configuration not stated) | . | 7 | . | . | 6 | -7
O=C(NC1CC1)C1=CC(c2ccccc2)CC(OCc2ccc(CO)cc2)O1 (configuration not stated) | . | 6 | . | . | 4 | 2
O=C1C(=O)c2ccc(-c3ccccc3)cc2-c2ccccc21 | 110* | . | -1 | 8 | 28 | 60
CC=CC=CC(=O)Nc1cccc(C2=NOC3(C2)CC(C(N)=O)N(C(=O)c2cc([N+](=O)[O-])cc([N+](=O)[O-])c2)C3)c1 (configuration not stated) | . | 57* | . | . | 19 | -1
COc1ccc(OC)c(C2C(C#N)=C(N)Oc3cc(C)[nH]c(=O)c32)c1 (configuration not stated) | -2 | 12 | 9 | -3 | -7 | -1
Cn1nc(C(C)(C)C)cc1C(=O)Sc1cccc(Br)c1 | -5 | . | -5 | 43* | . | .
CCOC(=O)c1cnc(N)nc1-c1ccccc1 | . | 6 | -7 | . | -1 | -2
CSc1nc(Cl)c(Cc2ccc(OC(C)C)cc2)c(N2CCOCC2)n1 | -4 | 5 | 1 | 5 | -5 | 97*
CCCCN1C(=O)C(=O)NCC1C(C)O (configuration not stated) | . | 2 | . | . | 2 | 0
Cc1cccc(C(=O)NNC(=O)c2c(O)c3ccccc3n(C)c2=O)c1 | 2 | -5 | -3 | 1 | 21 | 61
CC1CN(C(C)CO)C(=O)c2cc(NC(=O)Cc3cn(C)c4ccccc34)ccc2OC1CN(C)S(=O)(=O)c1ccc(F)cc1 (configuration not stated) | . | 6 | . | . | 6 | 9
Nc1cc(Cl)c2nonc2c1[N+](=O)[O-] | . | 40* | 28 | . | 49 | 47
CC(C)CC(NC(=O)c1nc[nH]c1C(=O)NCCCCCNC(=O)OC(C)(C)C)C(=O)OCc1ccccc1 (configuration not stated) | . | 3 | . | . | 8 | 10
CC(C)NC(=O)Nc1cccc2c1OC(CN(C)S(=O)(=O)c1ccccc1)C(C)CN(C(C)CO)C2=O (configuration not stated) | . | 4 | . | . | 8 | 17
COC(=O)C1=CC(C(=O)OC)C2C3=C(C(=O)[C@@]2(C)NC(=O)c2ccccc2)C(c2ccccc2)C2C(=O)NC(=O)C2C3C1 (some centres not stated) | . | -3 | . | . | -2 | -6
Cc1cccc(NC2=Nc3ccccc3N3C2=Nc2c(c(C)nn2-c2ccccc2)C3c2ccc(O)c(O)c2)c1 (configuration not stated) | 6 | 11 | 23 | -9 | 47 | 97*
COc1ccc(C=c2sc(=CC(=O)c3ccc(C)cc3)[nH]c2=O)c(OC)c1 | . | 3 | . | . | -4 | 89*
O=C1/C(=C\c2cc(Br)cc(Br)c2O)SC(=S)N1Cc1ccccc1 | 3 | 12 | . | 2 | 100* | 100*
CC(C)(C)c1cc([N+](=O)[O-])cc(C(C)(C)C)c1O | 37 | 18 | 18 | 1 | 88* | 93*
COc1cc(OC)c([C@H]2C=C(C)[C@H]3C[C@@H]2C3(C)C)c(OC)c1 | -8 | 11 | -10 | 9 | -7 | 94*
COC(=O)C1=CC(C(=O)OC)C2C3=C(C(=O)[C@]2(C)NC(=O)c2ccccc2)C(C)n2c(=O)n(-c4ccccc4)c(=O)n2C3C1 (some centres not stated) | . | 12 | . | . | 3 | 2
CC(C)CC(NC(=O)CCl)c1ccccc1 (configuration not stated) | -2 | 12 | 0 | 44* | 4 | 0
COc1cc(C=NNC(=O)c2ccccc2)ccc1OS(=O)(=O)c1ccccc1 | . | 4 | . | . | -3 | 90*
SMILES | BJeLR viability | Mtb hypoxia inh | CCHF vOTU inh | RecA intein inh | RN4220 kill | ugtP null kill
CCCCn1c(=O)[nH]c2nc3cc(N)ccc3nc2c1=O | . | 4 | 50* | . | 7 | 0
CC(C)(C)OC(=O)NN=Cc1ccc(OC(=O)c2cccs2)cc1 | . | 0 | . | . | 7 | 0
CC(C)(C)OC(=O)C(Cc1ccccc1)NC(=O)c1nc[nH]c1C(=O)N1CCc2ccccc2C1 (configuration not stated) | . | 5 | . | . | 3 | -13
CC1([N+](=O)[O-])COP(=O)(Nc2cccc(F)c2)OC1 (configuration not stated) | . | . | 10 | . | . | .
Cc1ccc(S(=O)(=O)N=C(c2ccc(F)cc2)N(C)C)cc1 | . | -2 | . | . | 5 | 16
CCC[C@@H](CN1CCC[C@H]1CN1C(N)=NC[C@H]1CC(C)C)N1C[C@@H](Cc2ccccc2)N(CCCC2CCCC2)C1=N | . | . | 11 | . | 100* | 101*
Cc1cc(C(C)(C)CC(C)(C)C)ccc1OCCOCC[N+](C)(C)Cc1ccccc1 | . | 2 | 19 | . | 101* | 100*
CNC(=O)C(C)C1C[C@@]1(C)C(NC(=O)OCc1ccccc1)c1ccccc1 (some centres not stated) | . | 22 | . | . | 3 | 3
COc1ccc(/C=C/c2cc(-c3ccc(C)cc3)o[n+]2C)cc1 | 63* | . | -1 | 1 | 96* | 100*
Nc1ncnc2c1ccn2[C@@H]1O[C@H](CO)[C@@H](O)[C@H]1O | 111* | . | -3 | . | 3 | 12
O=C(CCCC(=O)Nc1cccc(Br)c1)N/N=C/c1cc([N+](=O)[O-])ccc1O | 8 | . | -3 | 6 | . | .
CCOC(=O)CN1C(=O)NC(c2ccccc2)C(C(C)=O)C1C (configuration not stated) | . | 4 | . | . | 5 | 0
COc1ccccc1C(=O)Nc1nc2ccccc2[nH]1 | 109* | . | 17 | 0 | . | .
CC(OC(=O)c1oc2ccccc2c1COc1ccccc1)C(=O)NC(N)=O (configuration not stated) | 1 | 0 | 15 | 5 | 3 | 3
C=C(C)C1CC=C(CN2CCN(Cc3ccccc3)CC2)CC1 (configuration not stated) | -3 | 22 | -12 | 3 | 2 | 23
COc1ccc(/C=C/c2nc3ccccc3c(=O)n2-c2cccc(C(=O)O)c2)cc1 | -3 | 2 | 7 | 1 | 92* | 84
COc1cc(/C=C2/SC(=S)N(CC(=O)O)C2=O)ccc1OC(=O)c1cccs1 | 6 | 7 | 20 | 19 | 7 | 2
COCCCN1C(=O)C(=O)C(=C(O)c2ccc(OC)cc2)C1c1cccc(OC)c1 (configuration not stated) | . | 9 | . | . | 5 | 2
COc1ccc2sc(-c3ccccc3OC)c(-c3ccc(OCCN(C)C)cc3)c2c1 | . | 20 | 4 | . | 2 | 88*
